The structures appear in SMILES notation. Where “and” joins values, the source holds several entries; their conditions need not be identical. Identical values can stand only once. Where a structure was tested more than once in an assay, its records may differ in their call. Calls of active or inactive are those of the source. How the source made its calls: active means hit-call score of the fitted dose curve at least 0.9, where 1 is the maximum; inactive means score below 0.9.

Read-out in experiment [1]: Interleukin-8 (IL8), CXCL8 (gene 3576)
Briefly: BSK_MyoF_IL8: BioMAP Diversity Plus: MyoF Assay for Interleukin-8 (IL8) Biomarker Activity (AID 2284261). Particulars: primary human lung fibroblasts. In a few lines: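 Human lung fibroblast (MyoF system) cultures dosed for 24 h, then IL-8 measured by ELISA. Response taken relative to DMSO; parallel SRB total-protein staining for cytotoxicity.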

Read-out in experiment [2]: Decorin, DCN (gene 1634)
Briefly: BSK_MyoF_Decorin: BioMAP Diversity Plus: MyoF Assay for Decorin Biomarker Activity (AID 2284265). Particulars: primary human lung fibroblasts. The method, boiled down: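 Human lung fibroblast cultures were dosed for 24 h, and decorin was then measured by ELISA. Parallel cultures were stained with sulforhodamine B for total protein as a cytotoxicity check. Gain of signal was fitted relative to DMSO.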

Experiment [3] in a line: BSK_MyoF_SRB: Viability Assessment in the BioMAP Diversity Plus: MyoF Assay (AID 2284267).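 Further: total protein by SRB absorbance in parallel cultures as cytotoxicity measure.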 Particulars: primary human lung fibroblasts. In a few lines: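 Read-out is SRB absorbance at 560 nm, reflecting total protein in parallel lung fibroblast cultures harvested 24 h after compound addition. Cells were TCA-fixed (10%) and stained with 0.1% SRB; activity is referenced to DMSO.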

Read-out in experiment [4]: Matrix Metallopeptidase 1 (MMP1), MMP1 (gene 4312)
As to the kind of experiment: BSK_MyoF_MMP1: BioMAP Diversity Plus: MyoF Assay for Matrix Metallopeptidase 1 (MMP1) Biomarker Activity (AID 2284268). Conditions: primary human lung fibroblasts. The method, boiled down: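 Human lung fibroblast primary cells; MMP1 measured by ELISA 24 h after dosing, fitted in the positive direction relative to DMSO. Parallel SRB staining (0.1%, after 10% TCA fixation, 560 nm) assesses overt cytotoxicity.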

Read-out in experiment [5]: TIMP metallopeptidase inhibitor 1 (TIMP1), TIMP1 (gene 7076)
As to the kind of experiment: BSK_MyoF_TIMP1: BioMAP Diversity Plus: MyoF Assay for TIMP metallopeptidase inhibitor 1 (TIMP1) Biomarker Activity (AID 2284269). Particulars: primary human lung fibroblasts. In a few lines: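 Fibroblasts from human lung are dosed with chemical, cultured 24 h, and assayed for TIMP-1 by ELISA. Increases over the DMSO baseline are scored, with SRB total-protein staining run in parallel for cytotoxicity.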

Read-out in experiment [6]: Monocyte Chemoattractant Protein-1 (MCP1), CCL2 (gene 6347)
Briefly: BSK_BF4T_MCP1: BioMAP Diversity Plus: BF4T Assay for Monocyte Chemoattractant Protein-1 (MCP1) Biomarker Activity (AID 2284259). Particulars: primary human bronchial epithelial cells with fibroblasts. In a few lines: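 Co-culture of bronchial epithelial cells and dermal fibroblasts dosed with chemical; MCP-1 measured by ELISA 24 h later. Activity fitted in positive direction versus DMSO; cytotoxicity checked by SRB staining in parallel cultures.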

Read-out in experiment [7]: Intercellular Adhesion Molecule 1 (ICAM1), ICAM1 (gene 3383)
Briefly: BSK_BF4T_ICAM1: BioMAP Diversity Plus: BF4T Assay for Intercellular Adhesion Molecule 1 (ICAM1) Biomarker Activity (AID 2284260). Particulars: primary human bronchial epithelial cells with fibroblasts. In a few lines: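 Co-culture of human bronchial epithelial cells and dermal fibroblasts exposed 24 h to chemical; cell-surface ICAM-1 quantified by ELISA. Parallel SRB total-protein staining assessed cytotoxicity; activity fitted relative to DMSO.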

Read-out in experiment [8]: CD90, THY1 (gene 7070)
Briefly: BSK_BF4T_CD90: BioMAP Diversity Plus: BF4T Assay for CD90 Biomarker Activity (AID 2284262). Conditions: primary human bronchial epithelial cells with fibroblasts. In a few lines: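 Co-culture of human bronchial epithelial cells and dermal fibroblasts, 24 h compound exposure. Cell-surface CD90 measured by ELISA relative to DMSO; parallel SRB total-protein staining for cytotoxicity.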

Read-out in experiment [9]: Interleukin-8 (IL8), CXCL8 (gene 3576)
Briefly: BSK_BF4T_IL8: BioMAP Diversity Plus: BF4T Assay for Interleukin-8 (IL8) Biomarker Activity (AID 2284263). Conditions: primary human bronchial epithelial cells with fibroblasts. The method, boiled down: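 Human bronchial epithelial cells with dermal fibroblasts co-culture; IL-8 measured by ELISA 24 hours after dosing, fitted vs DMSO. Cytotoxicity tracked in parallel cultures by SRB total-protein staining.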

Read-out in experiment [10]: Interleukin-1 alpha (IL1a), IL1A (gene 3552)
As to the kind of experiment: BSK_BF4T_IL1a: BioMAP Diversity Plus: BF4T Assay for Interleukin-1 alpha (IL1a) Biomarker Activity (AID 2284264). Particulars: primary human bronchial epithelial cells with fibroblasts. In a few lines:
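Human bronchial epithelial cells co-cultured with dermal fibroblasts, dosed and read at 24 h. Secreted/surface IL-1α quantified by ELISA; gain-of-signal fitted relative to DMSO baseline. Parallel SRB total-protein staining tracked cytotoxicity.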

Read-out in experiment [11]: KRT18 (gene 3875)
As to the kind of experiment: BSK_BF4T_Keratin818: BioMAP Diversity Plus: BF4T Assay for Keratin 818 Biomarker Activity (AID 2284266). Conditions: primary human bronchial epithelial cells with fibroblasts. In a few lines: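 Co-culture of human bronchial epithelial cells and dermal fibroblasts, chemical exposure 24 h. Keratin 8/18 measured by ELISA; positive-direction fit vs DMSO. SRB total protein run in parallel cultures for cytotoxicity.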

Read-out in experiment [12]: Matrix Metallopeptidase 1 (MMP1), MMP1 (gene 4312)
Briefly: BSK_BF4T_MMP1: BioMAP Diversity Plus: BF4T Assay for Matrix Metallopeptidase 1 (MMP1) Biomarker Activity (AID 2284270). Particulars: primary human bronchial epithelial cells with fibroblasts. In a few lines:
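Co-culture of human bronchial epithelial cells and dermal fibroblasts; MMP-1 levels measured by ELISA 24 hours after chemical dosing, relative to DMSO. Cytotoxicity checked in parallel cultures by SRB total-protein staining.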

Read-out in experiment [13]: Matrix Metallopeptidase 3 (MMP3), MMP3 (gene 4314)
Briefly: BSK_BF4T_MMP3: BioMAP Diversity Plus: BF4T Assay for Matrix Metallopeptidase 3 (MMP3) Biomarker Activity (AID 2284271). Particulars: primary human bronchial epithelial cells with fibroblasts. In a few lines: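 Co-culture of human bronchial epithelial cells and dermal fibroblasts dosed 24 h; MMP-3 measured by ELISA, positive-direction fit versus DMSO. Cytotoxicity tracked by SRB total-protein staining (560 nm) in parallel cultures.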

Read-out in experiment [14]: Tissue plasminogen activator (tPA), PLAT (gene 5327)
As to the kind of experiment: BSK_BF4T_tPA: BioMAP Diversity Plus: BF4T Assay for Tissue plasminogen activator (tPA) Biomarker Activity (AID 2284272). Particulars: primary human bronchial epithelial cells with fibroblasts. The method, boiled down:
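tPA level quantified by ELISA at 24 h post-treatment in bronchial epithelial/dermal fibroblast co-cultures, gain of signal scored against DMSO baseline. Parallel cultures stained with 0.1% SRB (560 nm) to flag overt cytotoxicity.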

Read-out in experiment [15]: Plasminogen Activator Inhibitor-1 (PAI1), SERPINE1 (gene 5054)
As to the kind of experiment: BSK_BF4T_PAI1: BioMAP Diversity Plus: BF4T Assay for Plasminogen Activator Inhibitor-1 (PAI1) Biomarker Activity (AID 2284273). Conditions: primary human bronchial epithelial cells with fibroblasts. The method, boiled down: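 Co-culture of human bronchial epithelial cells and dermal fibroblasts exposed to compound for 24 h. PAI-1 measured by ELISA; activity fitted in positive direction versus DMSO. Parallel SRB staining assessed overt cytotoxicity.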

Experiment [16] can be described thus: BSK_BF4T_SRB: Viability Assessment in the BioMAP Diversity Plus: BF4T Assay (AID 2284274). Particulars: primary human bronchial epithelial cells with fibroblasts. The method, boiled down: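 Co-culture of human bronchial epithelial cells and dermal fibroblasts (BioMAP BF4T) exposed 24 h. Total protein by sulforhodamine B staining (0.1% SRB after 10% TCA fixation, 560 nm) in parallel cultures; fitted vs DMSO.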

Read-out in experiment [17]: urokinase Plasminogen Activator (uPA), PLAU (gene 5328)
As to the kind of experiment: BSK_BF4T_uPA: BioMAP Diversity Plus: BF4T Assay for urokinase Plasminogen Activator (uPA) Biomarker Activity (AID 2284275). Particulars: primary human bronchial epithelial cells with fibroblasts. The method, boiled down: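 Co-culture of human bronchial epithelial cells and dermal fibroblasts; uPA quantified by ELISA 24 hours after dosing, fitted relative to DMSO. Parallel SRB total-protein staining assessed overt cytotoxicity.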

Read-out in experiment [18]: Matrix Metallopeptidase 9 (MMP9), MMP9 (gene 4318)
As to the kind of experiment: BSK_BF4T_MMP9: BioMAP Diversity Plus: BF4T Assay for Matrix Metallopeptidase 9 (MMP9) Biomarker Activity (AID 2284276). Particulars: primary human bronchial epithelial cells with fibroblasts. The method, boiled down: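 Co-culture of human bronchial epithelial cells and dermal fibroblasts dosed for 24 h; MMP-9 quantified by ELISA and fitted upward versus DMSO. Cytotoxicity monitored in parallel cultures by SRB total-protein staining at the biomarker time point.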

Read-out in experiment [19]: Interleukin-8 (IL8), CXCL8 (gene 3576)
Briefly: BSK_IMphg_IL8: BioMAP Diversity Plus: IMphg Assay for Interleukin-8 (IL8) Biomarker Activity (AID 2284277). Conditions: primary human endothelial cells with macrophages. In a few lines:
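Co-culture of human venular endothelial cells and macrophages exposed to chemicals for 24 h; IL-8 quantified by ELISA and compared against the DMSO baseline, with SRB total-protein staining in parallel cultures for cytotoxicity.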

Read-out in experiment [20]: Intercellular Adhesion Molecule 1 (ICAM1), ICAM1 (gene 3383)
As to the kind of experiment: BSK_BE3C_ICAM1: BioMAP Diversity Plus: BE3C Assay for Intercellular Adhesion Molecule 1 (ICAM1) Biomarker Activity (AID 2284278). Conditions: primary human bronchial epithelial cells. In a few lines: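 Human primary bronchial epithelial cultures; compound added; 24 h incubation; cell-surface ICAM-1 measured by ELISA; signal increase fitted relative to DMSO negative control.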

The term AC50 denotes the concentration giving half of the maximal activity seen. As to `ClC1C(Cl)C(Cl)C(Cl)C(Cl)C1Cl` (stereo not drawn), the outcome in experiment [1], in [2], in experiment [3] and in experiment [5] was inactive. For the same molecule, the concentration at half-maximal activity (AC50) in experiment [3] was 18.6 µM (active) and 726 nM (active); in [4], 8.25 µM (active) and 6.92 µM (active) and 292 nM (active).

Consider `O=C(O)C(F)(F)C(F)(F)C(F)(F)C(F)(F)C(F)(F)C(F)(F)C(F)(F)F`, for which the AC50 in [6] was 50.1 µM (active); in experiment [14], 30 µM (active) and 1.85 µM (active); in experiment [19], 20.5 µM (active) and 20.3 µM (active) and 25.2 µM (active). In addition, the result in [6], in [7], in experiment [1], in experiment [8], in experiment [9] and in experiment [10] was inactive. Also, the outcome in [2], in experiment [11], in experiment [3], in experiment [4], in experiment [5] and in [12] was inactive. Also, the outcome in experiment [13], in experiment [14], in [15], in experiment [16], in experiment [17] and in experiment [18] was inactive. Besides, the result in experiment [19] and in experiment [20] was inactive.

Regarding `O=S(=O)(O)C(F)(F)C(F)(F)C(F)(F)C(F)(F)C(F)(F)C(F)(F)C(F)(F)C(F)(F)F`, the half-maximal activity concentration (AC50) was 44.6 µM (active) in [6]; 14.7 µM (active) in experiment [13]; 17.1 µM (active) in experiment [18]; 49.3 µM (active) and 53.4 µM (active) in experiment [20]. The outcome in experiment [6], in experiment [7], in [1], in [8], in experiment [9] and in experiment [10] was inactive. Also, the result in [2], in experiment [11], in experiment [3], in [4], in [5] and in [12] was inactive. Besides, the result in experiment [13], in experiment [14], in [15], in [16], in experiment [17] and in [18] was inactive. The result in experiment [19] and in experiment [20] was inactive.
